The values below come from PubChem BioAssay.

A number with no mark means an inactive call. For some of these results: Results with a measured potency or affinity are listed apart. The source made the active and inactive calls. Unless noted, how the calls were made is not given here.

Test [1] can be described thus: antimalarial activity against Dd2 strain (AID 2302;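 active means growth inhibition above 50% at the single 2 µM test dose, taken to imply half-maximal potency below 2 µM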;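 further: 0% = DMSO untreated growth and 100% = chloroquine plus artemisinin killed control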). The settings on record: P. falciparum Dd2 in RBCs, LDH growth readout, 72 h; at 2 µM; stronger effect = higher value.
The target in test [2] is L-lactate dehydrogenase (Plasmodium falciparum (isolate CDC / Honduras)) (UniProt Q27743). As to the kind of experiment: PfLDH activity inhibition – cell lysate, 3D7 strain, counter-screen for P. falciparum growth inhibition project (AID 2304).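 Further: 0% = vehicle and 100% = reference inhibitor.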 The settings on record: P. falciparum 3D7 crude extract, LDH APAD/NBT absorbance; at 2 µM; stronger effect = higher value.
Test [3] can be described thus: inhibition of 3D7 malaria parasite growth – strain 3D7 (AID 2306).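 Further: 0% = DMSO wells and 100% = chloroquine plus artemisinin control wells.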 The settings on record: P. falciparum 3D7 erythrocytic growth, LDH absorbance, 72 h; at 2 µM; stronger effect = higher value.
Test [4] concerns the target Calcium-dependent protein kinase 1 (Plasmodium falciparum (isolate 3D7)) (UniProt P62344). As to the kind of experiment: PfCDPK1 kinase inhibitors, biochemical, TCAMS library (AID 1159585; cut-off not given, nearly all actives have IC50 up to about 0.98 µM;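 further: inhibitors leave more ATP so luminescence rises with inhibition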). The settings on record: recombinant PfCDPK1, Kinase-Glo ATP depletion luminescence.
The target of test [5] is Plasmodium falciparum protein kinase 6 (PK6, PF3D7_1337100) (UniProt Q8IDW1). As to the kind of experiment: PfPK6 kinase inhibitors, biochemical, TCAMS library (AID 1159586). The settings on record: recombinant PfPK6, Kinase-Glo ATP depletion luminescence. For orientation: In Kinase-Glo more light means more ATP remaining.
Test [6] concerns the target Protein kinase 7 (PK7), Plasmodium falciparum 3D7 (PF3D7_0213400) (UniProt Q7YTF7). As to the kind of experiment: inhibition of Plasmodium PK7 catalytic activity – biochemical, TCAMS antimalarial set, Kinase-Glo luminescence (AID 1159587). The settings on record: recombinant PfPK7, Kinase-Glo ATP depletion luminescence.
Test [7] has as its target Calcium-dependent protein kinase 4 (Plasmodium falciparum (isolate 3D7)) (UniProt Q8IBS5). As to the kind of experiment: PfCDPK4 kinase inhibitors, biochemical, TCAMS library (AID 1159588; cut-off not given, nearly all actives have IC50 up to about 0.91 µM). The settings on record: recombinant PfCDPK4, Kinase-Glo ATP depletion luminescence.

Chain of Calcium-dependent protein kinase 1 (Plasmodium falciparum (isolate 3D7)) (P62344 whole entry, looked up): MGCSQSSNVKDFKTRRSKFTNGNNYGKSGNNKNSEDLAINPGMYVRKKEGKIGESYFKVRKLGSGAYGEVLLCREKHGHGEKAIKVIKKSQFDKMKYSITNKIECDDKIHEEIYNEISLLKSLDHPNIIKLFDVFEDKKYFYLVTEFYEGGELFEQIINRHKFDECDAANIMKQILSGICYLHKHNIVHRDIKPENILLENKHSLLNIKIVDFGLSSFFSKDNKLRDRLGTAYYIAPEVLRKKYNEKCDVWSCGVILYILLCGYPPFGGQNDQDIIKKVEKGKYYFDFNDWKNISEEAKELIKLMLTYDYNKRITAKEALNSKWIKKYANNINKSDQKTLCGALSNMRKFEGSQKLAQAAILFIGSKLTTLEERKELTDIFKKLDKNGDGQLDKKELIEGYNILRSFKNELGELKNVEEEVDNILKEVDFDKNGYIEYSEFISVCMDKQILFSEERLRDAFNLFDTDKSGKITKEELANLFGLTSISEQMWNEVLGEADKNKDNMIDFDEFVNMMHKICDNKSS
Chain of Calcium-dependent protein kinase 4 (Plasmodium falciparum (isolate 3D7)) (Q8IBS5 whole entry, looked up): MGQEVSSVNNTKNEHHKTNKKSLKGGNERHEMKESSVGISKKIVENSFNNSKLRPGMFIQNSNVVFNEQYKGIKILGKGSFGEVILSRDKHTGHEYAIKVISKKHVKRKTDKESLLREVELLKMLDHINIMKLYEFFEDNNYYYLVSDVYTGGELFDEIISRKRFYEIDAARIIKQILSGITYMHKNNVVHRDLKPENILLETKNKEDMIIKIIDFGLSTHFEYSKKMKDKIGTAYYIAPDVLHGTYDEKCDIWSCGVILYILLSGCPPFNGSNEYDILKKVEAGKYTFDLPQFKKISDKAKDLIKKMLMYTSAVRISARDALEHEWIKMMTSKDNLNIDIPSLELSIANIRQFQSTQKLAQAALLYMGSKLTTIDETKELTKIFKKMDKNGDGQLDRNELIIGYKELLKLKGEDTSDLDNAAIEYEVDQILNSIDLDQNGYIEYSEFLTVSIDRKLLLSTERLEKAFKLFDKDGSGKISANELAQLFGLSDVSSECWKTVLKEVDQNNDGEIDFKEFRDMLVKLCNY
Chain of Plasmodium falciparum protein kinase 6 (PK6, PF3D7_1337100) (Q8IDW1 1-305): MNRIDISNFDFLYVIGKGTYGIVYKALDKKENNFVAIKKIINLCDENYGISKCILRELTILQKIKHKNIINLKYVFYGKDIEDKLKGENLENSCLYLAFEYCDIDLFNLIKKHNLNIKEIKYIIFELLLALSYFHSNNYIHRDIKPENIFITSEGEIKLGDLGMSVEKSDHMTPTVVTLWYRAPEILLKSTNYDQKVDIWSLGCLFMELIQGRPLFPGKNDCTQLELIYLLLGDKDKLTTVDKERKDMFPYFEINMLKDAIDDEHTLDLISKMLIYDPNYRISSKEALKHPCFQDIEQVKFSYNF
Chain of Protein kinase 7 (PK7), Plasmodium falciparum 3D7 (PF3D7_0213400) (Q7YTF7 1-343): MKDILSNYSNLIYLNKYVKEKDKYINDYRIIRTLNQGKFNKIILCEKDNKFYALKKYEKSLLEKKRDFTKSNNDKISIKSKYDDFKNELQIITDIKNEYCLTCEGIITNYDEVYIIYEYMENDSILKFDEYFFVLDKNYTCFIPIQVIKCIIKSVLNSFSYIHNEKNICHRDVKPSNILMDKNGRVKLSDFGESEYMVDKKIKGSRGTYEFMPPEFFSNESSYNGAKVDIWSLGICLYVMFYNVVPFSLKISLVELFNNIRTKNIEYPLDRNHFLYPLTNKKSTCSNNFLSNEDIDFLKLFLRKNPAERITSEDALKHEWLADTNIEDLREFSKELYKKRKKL
Chain of L-lactate dehydrogenase (Plasmodium falciparum (isolate CDC / Honduras)) (Q27743 whole entry, looked up): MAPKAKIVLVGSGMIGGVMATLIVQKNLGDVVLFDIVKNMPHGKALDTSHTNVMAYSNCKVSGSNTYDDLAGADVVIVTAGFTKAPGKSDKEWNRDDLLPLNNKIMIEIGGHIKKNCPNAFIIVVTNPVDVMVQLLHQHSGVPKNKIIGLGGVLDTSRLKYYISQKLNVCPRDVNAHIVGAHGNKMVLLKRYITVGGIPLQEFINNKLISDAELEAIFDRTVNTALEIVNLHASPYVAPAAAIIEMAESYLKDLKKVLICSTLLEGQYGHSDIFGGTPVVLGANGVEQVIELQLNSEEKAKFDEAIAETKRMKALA

One may read the inhibition as the drop in the measured response relative to a control, in per cent. For the molecule `COc1cc(Cc2cnc(N)nc2N)cc(OCCCCCCC(=O)O)c1OC`, the growth inhibition in test [1] was 2%; in test [3] it was 90% (active). For the same molecule, in test [2], the inhibition was -4%. The outcome in test [4], in test [5], in test [6] and in test [7] was inactive.
In the case of `CCOC(=O)c1nc2ccc(SC3CCCCC3)cn2c1Br`, the values for the growth inhibition in test [1] and in test [3] were 3% and 86% (active), respectively. In addition, in test [2], the inhibition is 3%. In addition, the result in test [4], in test [5], in test [6] and in test [7] was inactive.
As for `CC(=O)Oc1c(Br)c(C)nc(C)c1-c1ccc(Oc2ccc(OC(F)(F)F)cc2)cc1`, the growth inhibition in test [1] is 97% (active); in test [3], 98% (active). The inhibition in test [2] is -4%. Further, the result in test [4], in test [5], in test [6] and in test [7] was inactive.
On to `Nc1nc(N)c2c(ccc3c2ccn3Cc2cccc(F)c2)n1`, for which the growth inhibition is 99% (active) in test [1] and 101% (active) in test [3]. Besides, the inhibition in test [2] is -6%. Also, the result in test [4], in test [5], in test [6] and in test [7] was inactive.
As for `Nc1nc(N)c2cc(Cc3ccc([N+](=O)[O-])cc3)cnc2n1`, the growth inhibition is -3% in test [1] and 91% (active) in test [3]. The inhibition in test [2] was -2%. Further, the result in test [4], in test [5], in test [6] and in test [7] was inactive.
For `CC(C)n1c(C(C)(C)C)cc2c3c(N)nc(N)nc3ccc21`, the values for the growth inhibition in test [1] and in test [3] were 99% (active) and 100% (active), respectively. Further, the inhibition in test [2] is -3%. Also, the result in test [4], in test [5], in test [6] and in test [7] was inactive.
With `CCCc1cc(Cc2cnc(N)nc2N)c2cccnc2c1OC`, the growth inhibition in test [1] is 3%; in test [3], 98% (active). In addition, the inhibition in test [2] was 2%. The result in test [4], in test [5], in test [6] and in test [7] was inactive.
Consider `Nc1ccncc1C(=O)NCCCCN1CCN(c2nsc3ccccc23)CC1`, for which the growth inhibition in test [1] is 9%; in test [3], 101% (active). Moreover, in test [2], the inhibition is 6%. For the same molecule, the result in test [4], in test [5], in test [6] and in test [7] was inactive.
Regarding `CC1CCNc2ccc(Cc3cnc(N)nc3N)cc21` (centres undefined), the growth inhibition in test [1] is 0%; in test [3], 82% (active). The inhibition in test [2] was 5%. Besides, the result in test [4], in test [5], in test [6] and in test [7] was inactive.
With `CCCCCCCCCC(=O)NCC1CC(Br)=NO1` (centres undefined), the growth inhibition was 42% in test [1] and 87% (active) in test [3]. Also, the inhibition in test [2] is -7%. The result in test [4], in test [5], in test [6] and in test [7] was inactive.
Regarding `COc1ccc2c(c1CCNCCCCNCCc1c(OC)ccc3c1CCCC3)CCCC2`, the growth inhibition in test [1] was 25%; in test [3] it was 101% (active). Also, the inhibition in test [2] was 7%. Besides, the outcome in test [4], in test [5], in test [6] and in test [7] was inactive.
On to `Cc1c(Cc2ccc(C(C)C)cc2)cnc2nc(N)nc(N)c12`, for which the growth inhibition in test [1] is -3%; in test [3] it was 97% (active). Also, the inhibition in test [2] was 6%. For the same molecule, the result in test [4], in test [5], in test [6] and in test [7] was inactive.
For the molecule `Cc1[nH]c(C)c(-c2ccc(S(=O)(=O)c3ccc(Cl)cc3)cc2)c(=O)c1Br`, the growth inhibition in test [1] and in test [3] was 97% (active) each time. Also, the inhibition in test [2] was 5%. Also, the outcome in test [4], in test [5], in test [6] and in test [7] was inactive.
Consider `Cc1[nH]c(C)c(-c2ccc(Oc3cccc(OC(F)(F)F)c3)cc2)c(=O)c1Br`, for which the growth inhibition in test [1] was 96% (active); in test [3], 100% (active). Besides, the inhibition in test [2] was -7%. Also, the result in test [4], in test [5], in test [6] and in test [7] was inactive.
`CCCCCCn1ccc2c3c(N)nc(N)nc3ccc21`: the growth inhibition is 91% (active) in test [1] and 99% (active) in test [3]. The inhibition in test [2] is 0%. Further, the result in test [4], in test [5], in test [6] and in test [7] was inactive.
On to `CC(C)(C)c1ccc(-c2nc3c(ccc4nc(N)nc(N)c43)[nH]2)cc1`, for which the growth inhibition was 101% (active) in test [1] and 100% (active) in test [3]. The inhibition in test [2] is 1%. The outcome in test [4], in test [5], in test [6] and in test [7] was inactive.
Turning to `CC(=O)Oc1c(Cl)c(C)nc(C)c1-c1ccc(Oc2ccc(OC(F)(F)F)cc2)cc1`, the growth inhibition in test [1] was 98% (active); in test [3], 97% (active). The inhibition in test [2] was 5%. The outcome in test [4], in test [5], in test [6] and in test [7] was inactive.
On to `CCCCN(CCCC)Cc1cc(N(C)c2ccc([N+](=O)[O-])cn2)ccc1O`, for which the growth inhibition in test [1] and in test [3] was 98% (active) each time. Moreover, the inhibition in test [2] is 7%. For the same molecule, the result in test [4], in test [5], in test [6] and in test [7] was inactive.
On to `CC(C)Cn1cc2c(ccc3nc(N)nc(N)c32)n1`, for which the growth inhibition in test [1] is 2%; in test [3], 97% (active). Moreover, the inhibition in test [2] was -2%. Moreover, the outcome in test [4], in test [5], in test [6] and in test [7] was inactive.
For `Nc1nc(N)c2c(ccc3c2cnn3Cc2cccnc2)n1`, the growth inhibition is 96% (active) in test [1] and 95% (active) in test [3]. Besides, in test [2], the inhibition was 0%. Moreover, the outcome in test [4], in test [5], in test [6] and in test [7] was inactive.
Regarding `Cc1nc(N)nc(N)c1-c1ccc(Br)c(Br)c1`, the growth inhibition in test [1] was 1%; in test [3] it was 94% (active). The inhibition in test [2] was -2%. The outcome in test [4], in test [5], in test [6] and in test [7] was inactive.
Regarding `CC(CO)(CO)NCc1cc2ccc3ccsc3c2c2ccccc12`, the growth inhibition was 98% (active) in test [1] and 96% (active) in test [3]. Besides, the inhibition in test [2] is 2%. Also, the result in test [4], in test [5], in test [6] and in test [7] was inactive.
